Screening results (PubChem BioAssay)
Fh CTSL1 inh – Fasciola hepatica cathepsin L1 inhibitors, primary screen, counter-screen for PFM18AAP inhibitor project, biochemical, QFRET, fluorogenic peptide substrate | AID 1906, 2009 | hit rate 0.49% among 300,000 | inhibition, % at 5.96 µM | recombinant F. hepatica cathepsin L1, Z-Leu-Arg-MCA fluorescence;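 active = inhibition above the mean of all tested compounds plus 3 SD, set per screening campaign, cut at about 17% in these data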;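 note: 0% = plate median of test compound wells and 100% = 1 µM Z-Phe-Ala-diazomethylketone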
Calb FLC – C. albicans growth inhibition with fluconazole, primary screen, CaCi-2 strain, Alamar Blue fluorescence; C. albicans CaCi-2 (fluconazole-resistant clinical isolate) + fluconazole, 48 h; growth inhibition, % (test concentration not listed); hit rate 0.57% among 300,000; AID 1979, 2009;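 active = growth inhibition above about 58% in most replicates, limit read from the data, passing the limit was not always enough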;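 note: all wells also contain fluconazole at 8 µg/ml as a sub-toxic cotreatment; 0% = median of DMSO wells and 100% = median of geldanamycin control wells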
Rin1 Abl inh – inhibitors of Rin1-Abl protein binding, primary screen, biochemical, TR-FRET; inhibition, % at 7.35 µM; hit rate 0.4% among 360,000; Tyrosine-protein kinase ABL1 (Homo sapiens) + Ras and Rab interactor 1 (Homo sapiens), …; in the data active = inhibition above about 5%, passing the limit was not always enough
M18AAP inhibitor – PfM18AAP inhibitors, malaria aminopeptidase, primary screen, biochemical, QFRET, recombinant enzyme; H-Glu-NHMec fluorogenic cleavage; inhibition, % at 7.35 µM; hit rate 1.2% among 290,000;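 active = inhibition above the campaign mean inhibition over all tested compounds plus 3 SD, cut at about 28% in these data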;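 note: 0% = plate median of test compound wells and 100% = 2 mM ZnCl2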
* hit, by the source's call; ! = not active in a repeat. A selection: hits, their analogues and other compounds. The true share with any hit is near 2.1%.

For CNc1cc(Cl)c2nonc2c1[N+](=O)[O-] the results were Calb FLC 100*, Rin1 Abl inh 2 and M18AAP inhibitor -35.
`Cc1ccc(-c2cc(-c3ccccc3)cc(-c3ccccc3)[n+]2-c2ccc(C(=O)O)cc2)cc1` gave Fh CTSL1 inh 4, Calb FLC -12 and Rin1 Abl inh 1.
O=C(NC(C(Cl)Cl)N1CCOCC1)c1ccccc1 (stereo not given) was read as Fh CTSL1 inh 68*, Calb FLC -9, Rin1 Abl inh 1 and M18AAP inhibitor 6.
O=C(c1ccccc1)C(CN1CCCC1)c1ccccc1 (stereo not given) was read as Fh CTSL1 inh -1, Calb FLC 93*, Rin1 Abl inh 1 and M18AAP inhibitor 0.
Screening CC12CC1(C)C(=O)N(c1cc(Cl)cc(Cl)c1)C2=O (stereo not given) returned Rin1 Abl inh 2.
Screening CCOc1cc2c(cc1OCC)-n1cccc1C(c1ccccc1O)NC2 (stereo not given) returned Fh CTSL1 inh 8, Calb FLC -9, Rin1 Abl inh -1 and M18AAP inhibitor 6.
Screening C=CCN(CC=C)C(=O)CCN1CC1C (stereo not given) returned Rin1 Abl inh -2.
Screening CN1C(=O)/C(=C/C=C/c2ccco2)C(=O)NC1=S returned Fh CTSL1 inh 2, Calb FLC 0, Rin1 Abl inh 5.4* and M18AAP inhibitor 13.
Screening CC1(CCl)CN1S(=O)(=O)c1ccccc1 (stereo not given) returned Fh CTSL1 inh 28*, Calb FLC 6, Rin1 Abl inh 1 and M18AAP inhibitor 1.
Screening O=C1NC(=O)N(Cc2ccccc2)C(=O)/C1=C\C=C\c1ccco1 returned Fh CTSL1 inh 4, Calb FLC 14, Rin1 Abl inh 2 and M18AAP inhibitor 30*.
COC(=O)C1=C(c2cc3ccccc3o2)C[C@@H]2CC[C@H]1N2C(=O)NC(C)C was read as Fh CTSL1 inh -1, Calb FLC 9 and Rin1 Abl inh -1.
Screening O=[N+]([O-])c1ccc(C2[C@H]3C(c4ccccc4)=NC4(CCCC4)N23)cc1 (stereo not given in full) returned Fh CTSL1 inh 0, Calb FLC 99*, Rin1 Abl inh -2 and M18AAP inhibitor -4.
For CN1CCCC(C(=O)c2ccc(Cl)cc2)C1 (stereo not given) the results were Fh CTSL1 inh 2, Calb FLC -36, Rin1 Abl inh 3 and M18AAP inhibitor 3.
For CCC(C)N1C(=O)NC(=O)C2(Cc3cc(C)ccc3N(C)C2)C1=O (stereo not given) the results were Fh CTSL1 inh 1, Calb FLC 1, Rin1 Abl inh 4 and M18AAP inhibitor 3.
`Cc1cc([N+](=O)[O-])c(Cl)cc1NC(=O)C(C)C` gave Fh CTSL1 inh -3, Calb FLC -4, Rin1 Abl inh 0 and M18AAP inhibitor 2.
Cc1cc(OCC(=O)N2CCC(C(=O)O)(c3ccccc3)CC2)c2c(C)c(C)c(=O)oc2c1 was read as Fh CTSL1 inh 18*, Calb FLC 1, Rin1 Abl inh 5 and M18AAP inhibitor -3.
`c1cc2c(cc1N1CCCCC1)C1CC2CCN1` (stereo not given) gave Rin1 Abl inh -1.
`CCN1CCN(CC(c2ccccc2)c2ccccc2)CC1` gave Fh CTSL1 inh 5, Calb FLC -19, Rin1 Abl inh -1 and M18AAP inhibitor 6.
For COc1ccc(-[n+]2c(-c3ccccc3)cc(-c3ccc(C)cc3)cc2-c2ccccc2)cc1 the results were Fh CTSL1 inh -1, Calb FLC 89*, Rin1 Abl inh -3 and M18AAP inhibitor 2.
CC(C)(C)c1ccc(CSc2cnn(C(C)(C)C)c(=O)c2Cl)cc1 was read as Fh CTSL1 inh 3, Calb FLC 84*, Rin1 Abl inh 5 and M18AAP inhibitor -6.
For CSc1ccc(CN2CCN(C(=O)COc3cccc(C)c3)CC2)cc1 the results were Fh CTSL1 inh -1, Calb FLC 24, Rin1 Abl inh -3 and M18AAP inhibitor 3.
Screening CCC(CO)NC(=O)C1C=C2c3cccc4[nH]cc(c34)CC2N(C)C1 (stereo not given) returned Fh CTSL1 inh 1, Rin1 Abl inh -6 and M18AAP inhibitor 13.
Screening C[C@]1(O)CCC2C3CC[C@H]4C[C@@H](OC(=O)CNC(=O)CN)CC[C@]4(C)C3CC[C@@]21C (stereo not given in full) returned Rin1 Abl inh -1.
For O=C(NP(=O)(N1CC1)N1CC1)c1cc(I)ccc1I the results were Rin1 Abl inh 3.
Screening O=C1NC(=O)N(c2ccccc2)C(=O)/C1=C/C=C/c1ccco1 returned Fh CTSL1 inh -4, Calb FLC -2, Rin1 Abl inh 3 and M18AAP inhibitor 24.
O=C1C2CCN(CC2)C1Cc1ccc(OCCOc2ccccc2)cc1 (stereo not given) was read as Fh CTSL1 inh 7, Calb FLC 109*, Rin1 Abl inh 2 and M18AAP inhibitor 7.
C[n+]1c(-c2ccccc2)cc(CCCCc2cc(-c3ccccc3)[n+](C)c(-c3ccccc3)c2)cc1-c1ccccc1 was read as Fh CTSL1 inh 0, Calb FLC 111*, Rin1 Abl inh -2 and M18AAP inhibitor 0.
`O=[N+]([O-])c1ccc(Cl)cc1` gave Rin1 Abl inh 3.
For CC(C)C[C@H]1C(=O)N2CCC[C@H]2[C@]2(O)O[C@](NC(=O)[C@@H]3C=C4c5cccc6[nH]cc(c56)C[C@H]4N(C)C3)(C(C)C)C(=O)N12 the results were Fh CTSL1 inh 34* and Rin1 Abl inh -8.
For COc1ccc(-c2cc(-c3ccccc3)[n+](C)c(-c3ccccc3)c2)cc1 the results were Fh CTSL1 inh 0, Calb FLC 103*, Rin1 Abl inh -1 and M18AAP inhibitor -5.
O=C(NCC(c1cccnc1)N1CCOCC1)Oc1ccccc1 (stereo not given) was read as Fh CTSL1 inh 2, Calb FLC 0, Rin1 Abl inh 3 and M18AAP inhibitor -1.
Screening O=C(O)c1ccc(-[n+]2c(-c3ccccc3)cc(-c3ccccc3)cc2-c2ccccc2)cc1 returned Fh CTSL1 inh -1, Calb FLC -14 and Rin1 Abl inh 4.
Screening O=c1[nH]c(=S)n(-c2ccc(Cl)cc2)c(O)c1/C=N/N1CCOCC1 returned Fh CTSL1 inh 5, Calb FLC -4, Rin1 Abl inh 0 and M18AAP inhibitor 0.
`C=C1C(=O)O[C@@H]2C[C@@H](C)[C@@H]3C4OC4C(=O)[C@@]3(C)[C@@H](O)[C@H]12` (stereo not given in full) gave Fh CTSL1 inh 0, Calb FLC 77* and Rin1 Abl inh 4.
For O=C1C2CCN(CC2)C1Cc1ccccc1O (stereo not given) the results were Fh CTSL1 inh 6, Calb FLC 2 and M18AAP inhibitor -2.
For CC[C@@H](CO)NC(=O)[C@@H]1C=C2c3cccc4c3c(cn4C)C[C@H]2N(C)C1 the results were Fh CTSL1 inh 17*!, Calb FLC 14, Rin1 Abl inh -22 and M18AAP inhibitor 3.
